In the library only some 2.7% were active in any assay of this set; here they are far more common.
ERG Ets-DNA blk: qHTS for Small Molecule Inhibitors of the ERG Ets/DNA interaction | Potency, µM (doses to about 76.9 µM), for inactives: at the highest dose FP activity, negative = inhibition, most hits filed as inhibitors | fluorescence polarization, His-ERG Ets domain / labelled DNA | 370,000 tested, 0.028% active | Transcriptional regulator ERG (Homo sapiens), P11308; active means well fitted inhibition curve with a large enough effect in the polarisation, with a control signal flat; inconclusive means small, poorly fitted or top-dose-only effect, or effect the other way, or a change in a side signal; inactive means no such curve, though single readings can be large or run the other way; the % refers to the polarisation;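 further: polarization taken with two DNA probes labelled with fluorescein and Texas red; potency means the concentration at half of the fitted maximal effect; % of control where 0% means no effect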
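His-tagged ERG Ets domain (1 uM in the protein solution; 300mM KCl, 50mM Tris-HCl, 1mM EDTA, 1mM DTT, pH 7.5) received compound, then a probe mix of 5 nM fluorescein-DNA and 100nM Texas-615-DNA. Fluorescence polarization was read for both dyes.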
Nrf2 activator: qHTS of Nrf2 Activators; AREc32 ARE-luciferase reporter (MCF7-derived line), luminescence, 24 h; Potency, µM (titrated, usually from 46.1 µM), inactives show top-dose activation, most hits filed as activators; 410,000 tested, 0.31% active; further: potency means the concentration at half of the fitted maximal effect; % of control where 0% means no effect; nearly all actives have a fitted effect of over 65% in size
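For detection, Steady-Glo was added and plates sat 30 min at RT; before that, AREc32_Fluc cells grown overnight in OPTI-MEM/5% FBS had been treated with 23 nL compound for 24 hr at 37 deg C.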
12-LOX inh: Primary qHTS assay for inhibitors of human arachidonate 12S-lipoxygenase (ALOX12): Round 2; AID 1671190, 2021; Potency, µM (series often up to 108 µM), for the others: at the top dose activity change, negative = inhibition, usual class: inhibitors; purified 12hLO, xylenol orange hydroperoxide absorbance; Polyunsaturated fatty acid lipoxygenase ALOX12 (Homo sapiens), P18054; 580,000 tested, 1.1% active; further: potency means the concentration at half of the fitted maximal effect; on the % scale 0 is the no-effect control and ±100 the full control effect
Target sequence (P18054 whole entry, looked up): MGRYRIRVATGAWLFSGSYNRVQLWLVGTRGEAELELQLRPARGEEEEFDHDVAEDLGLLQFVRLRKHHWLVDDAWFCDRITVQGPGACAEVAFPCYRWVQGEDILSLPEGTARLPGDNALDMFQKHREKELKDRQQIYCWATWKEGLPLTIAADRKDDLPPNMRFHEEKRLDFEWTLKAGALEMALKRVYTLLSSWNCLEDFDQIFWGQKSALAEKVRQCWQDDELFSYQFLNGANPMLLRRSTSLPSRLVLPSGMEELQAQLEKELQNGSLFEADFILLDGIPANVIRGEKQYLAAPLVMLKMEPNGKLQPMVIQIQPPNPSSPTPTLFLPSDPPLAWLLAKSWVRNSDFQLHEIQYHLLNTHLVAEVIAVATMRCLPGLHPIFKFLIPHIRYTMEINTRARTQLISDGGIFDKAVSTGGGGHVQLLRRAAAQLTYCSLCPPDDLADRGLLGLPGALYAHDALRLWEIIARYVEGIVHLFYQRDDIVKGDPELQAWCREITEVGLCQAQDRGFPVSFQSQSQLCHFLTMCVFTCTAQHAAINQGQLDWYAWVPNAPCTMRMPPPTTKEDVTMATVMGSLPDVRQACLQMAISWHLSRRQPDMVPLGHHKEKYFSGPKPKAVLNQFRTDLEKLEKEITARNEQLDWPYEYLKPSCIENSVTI
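Hydroperoxide product was detected by ferrous iron/xylenol orange as the 573 to 405 nm absorbance ratio. Arachidonic acid at 40 uM (final) was turned over for 30 min at room temperature by 150 nM human 12hLO, pH 7.0 Hepes buffer, after 15 min compound preincubation.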
A549 tox: Nrf2 qHTS screen for inhibitors: counterscreen for cytotoxicity. 390,000 tested, 0.16% active. Potency, µM (top dose mostly 46 µM), for the others: at the highest dose activity change, negative = cytotoxicity, actives largely listed as inhibitors. A549 ARE-Fluc cells, CellTiter-Fluor viability, 18-24 h. AID 504648, 2011; further: potency means the concentration at half of the fitted maximal effect; on the % scale 0 is the no-effect control and ±100 the full control effect
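A549 ARE_Fluc cells in 5% FBS OPTI-MEM were exposed to compounds in concentration-response for 18-24 h at 37 deg C. Viability was read by CellTiter-Fluor fluorescence (Ex 405/Em 525) after 30 min, before the luciferase read.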
LDHA inh: qHTS assay for inhibitors of human lactate dehydrogenase; L-lactate dehydrogenase A chain (Homo sapiens), P00338; purified LDHA, NADH/diaphorase-resazurin fluorescence; stronger effect = lower value; activity change, % (values are at about 110 or 230 µM); 480,000 tested, 0.15% active; AID 1347041, 2019; in the data active means activity change below about -30%; inconclusive means mostly about -25% to -30%;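 further: plate controls were DMSO wells for no effect and wells without enzyme for full effect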
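LDH5 2 nM; NADH 0.06 mM, pyruvate 0.2 mM; 200 mM Tris pH 7.4, EDTA, Tween-20; 5 min RT. Detection: diaphorase 0.133 mg/mL + resazurin 37 µM, fluorescence ex540/em590 at 0 and 20 min; normalized to enzyme-free and DMSO wells.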
Nrf2 inh: Nrf2 qHTS screen for inhibitors; A549 ARE-Fluc reporter, luciferase luminescence, 18-24 h; Potency, µM (top dose mostly 46 µM), for inactives: at the top dose activity change, negative = inhibition, hits mostly inhibitors; 360,000 tested, 2.1% active; further: potency means the concentration at half of the fitted maximal effect; on the % scale 0 is the no-effect control and ±100 the full control effect; nearly all actives have a fitted effect of over 60% in size
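Nrf2 function is reported as luminescence of an ARE-controlled luciferase in A549 cells. Compounds were tested at several concentrations, and a CellTiter-Fluor read on the same wells flagged cytotoxicity.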
* hit, by the source's call; ? = inconclusive; nt = no result given; ! = a repeat was not active; [ ] = remark or other dose. Unless noted, the call rests on the fitted dose curve; in most records, active means well fitted curve in the direction sought with a large enough effect; inconclusive means small, poorly fitted or top-dose-only effect, or another doubt; inactive means no such curve, though single readings can be large; an effect the other way counts as inactive or inconclusive.

SMILES	ERG Ets-DNA blk	Nrf2 activator	12-LOX inh	A549 tox	LDHA inh	Nrf2 inh
COc1ccc(-n2c(C)c(C)c3c2ncn2nc(-c4ccccn4)nc32)cc1	nt	nt	-16%	nt	1	nt
O=C(CCc1ccco1)N(Cc1cccs1)C1CC1	nt	nt	-31%	nt	?	nt
O=C(NC(Nc1ncc(S(=O)(=O)c2ccc([N+](=O)[O-])cc2)s1)(C(F)(F)F)C(F)(F)F)c1ccc(Cl)cc1	-1%	?	?	?	3	5.8µM*
O=[N+]([O-])c1ccc(O)c2ncccc12	-8%	-2%	?	13µM*	7	3.7µM*
CC1=C(CO)C(=O)OC([C@@H](C)C2CC[C@H]3C4C[C@H]5O[C@]56[C@@H](O)C=CC(=O)[C@]6(C)C4CC[C@]23C)C1 (stereo partly drawn)	1%	-2%	?	-18%	-4	13µM*
Nc1nc(Cl)cc(N2CCC(c3nc(C4CC4)n[nH]3)CC2)n1	nt	nt	25%	nt	4	nt
CC(=O)Nc1sc2c(c1-c1nc3ccccc3s1)CCSC2	nt	nt	nt	nt	5	nt
C=CCC[C@@H](Cc1ccc(F)cc1)C(=O)OC[C@@H](NC(=O)[C@@H](CC=C)CC(=O)N[C@@H](CO)Cc1ccccc1)C(C)(C)C	7%	-1%	-10%	?	6	21µM*
CC(=O)NC(C)CCc1ccccc1 (stereo not drawn)	6%	2%	0%	7%	-8	?
N#Cc1ccc(-c2nc(C3CC(=O)N(c4ccc(F)cc4)C3)no2)cc1 (stereo not drawn)	nt	nt	10µM*	nt	nt	nt
CCCCn1c(-c2nonc2N)nc2ccccc21	2%	-1%	0%	-20%	-5	15µM*
Cc1ccc(C)c(NC(=S)N/N=C2\CCc3ccccc32)c1	14%	7%	22µM*	-5%	0	0%
CC(OC(=O)c1cc(-c2ccco2)nc2ccccc12)C(=O)NC(=O)NC(C)(C)C (stereo not drawn)	nt	nt	8.9µM*	nt	-1	nt
O=Nc1ccc(O)c2ncccc12	-6%	?	?	?	4	?
CC(=O)c1c(N2CCCC2)[nH]c(-c2ccccc2)nc1=S	-3%	-1%	45µM*	11%[1.84 µM]	-4	?
O=C(Nc1ccc(Oc2cccnc2)cc1)C1CCN(Cc2ccc(F)cc2)CC1	0%	5%	-3%	?	-4	?
O=c1oc2ccccc2c2oc3cc(O)c(O)cc3c12	14%	16%	6.3µM*	-3%	23	?
CC(=O)c1c(N2CCOCC2)[nH]c(-c2ccccc2)nc1=S	7%	0%	?	?	1	?
CCCNC(=O)c1ccc2c(c1)C1C3CCC(C3)C1C(c1ccccc1)N2 (stereo not drawn)	-1%	0%	4%	?	6	21µM*
O=C(Nc1cc(-c2ccccc2)nn1C1CCS(=O)(=O)C1)c1cccs1 (stereo not drawn)	nt	nt	?	nt	-1	nt
Cn1cccc1/C=N/N1CCN(Cc2ccccc2)CC1	-3%	0%	?	20%	2	0%
Cc1nc2ccccc2c2oc(C(=O)Nc3ccc(C(C)C)cc3)cc12	-3%	-1%	-12%	?	4	15µM*
O=[N+]([O-])c1ccc(Nc2ccccc2)c2nonc12	3%	20%	3%	?	-4	-28%
Cc1ccc(C)c(C(C)NC(=S)NC2CCCCC2)c1 (stereo not drawn)	-6%	0%	45µM*	?	-3	?
CCOC(=O)Nc1ccc2c(CNC(C)c3ccccc3OC)cc(=O)oc2c1 (stereo not drawn)	21%	4%	-18%	?	-2	13µM*
SMILES	ERG Ets-DNA blk	Nrf2 activator	12-LOX inh	A549 tox	LDHA inh	Nrf2 inh
O=C(N/N=C/c1ccc[nH]1)c1ccc(COc2cccc3cccnc23)cc1	-2%	0%	0%	7.3µM*	0	?
COc1ccc(CN2CCCC(C(=O)N3CCc4ccccc4C3)C2)cc1OC (stereo not drawn)	-3%	0%	0.71µM*!	0%	-21	0%
O=C1c2cc(Cl)ccc2-c2c(O)cc(Cl)cc21	10%	16%	35µM*	1%	1	4%
COc1ccc(S[C@@H](CCN2CC[C@H](NC(=O)OCc3ccccc3)CCC2=O)c2ccccc2)cc1	15%	3%	-10%	-24%	7	18µM*
Cc1cccc(NC(=O)COC(=O)c2cccc3c2C(=O)c2ccccc2C3=O)c1C	8%	0%	-11%	-13%	4	15µM*
CCSc1nnc(SCC(=O)c2c(N)n(C)c(=O)n(C)c2=O)s1	4%	0%	14%	-1%	-8	21µM*
COC(=O)c1cccc(NC(=O)Nc2cc(-c3nc4ccccc4o3)ccc2OC)c1	nt	nt	?	nt	1	nt
CCC(C)c1ccc(NC(=S)NCCn2cc(Br)cn2)cc1 (stereo not drawn)	11%	1%	?	4%	2	13%
Cc1ccc(C)c(CSc2nnc(C)n3c2cc2sccc23)c1	0%	1%	-36%	-1%	-4	26µM*
CCOC(=O)C(=O)CC(=O)c1ccc(Cl)c(Cl)c1	nt	nt	?	nt	11	nt
COC(=O)C1=CN(Cc2ccc(OC)cc2)C=C(C(=O)OC)C1c1ccccc1OC(C)C	nt	nt	?	nt	1	nt
CC(C)NC(=O)N[C@H]1C[C@@H](c2nc(-c3ccc4c(c3)OCO4)no2)N(C)C1	nt	nt	22µM*	nt	nt	nt
Nc1nc(N)c(Cc2ccc(Cl)cc2Cl)c(N)n1	21%	2%	-6%	-14%	-8	18µM*
O=C1C(=C(c2ccccc2)c2ccccc2)C(Cl)C(Cl)(Cl)c2ccccc21 (stereo not drawn)	nt	nt	10µM*	nt	97	nt
CC1(COc2ccccc2)COc2ccc(C(=O)NCCc3ccccn3)cc2N1 (stereo not drawn)	nt	nt	18µM*	nt	nt	nt
CC(=O)Nc1sc2c(c1-c1ccc3scnc3c1)CCNC2	nt	nt	nt	nt	5	nt
[O-][n+]1cn(Cc2ccccc2)c2ccccc21	nt	nt	?	nt	6	nt
COc1ccc(/C=C2\Cc3ccccc3C2=O)cc1Br	nt	nt	-15%	nt	5	nt
O=C(Nc1nnc(C2CC2)o1)c1ccc(S(=O)(=O)N2CCc3ccccc3C2)cc1	-14%	3%	-14%	?	5	?
CCOc1cc(Br)c(C2C(C#N)=C(N)Oc3c2ccc2ccccc32)cc1OC (stereo not drawn)	nt	nt	?	nt	-10	nt

Screens (PubChem BioAssay)
